Laboratory results published in PubChem BioAssay (Tox21).
Inconclusive results are not listed. The source made the active and inactive calls. Unless noted, the call rests on the fitted dose curve; in most records, active means well fitted curve in the direction sought with a large enough effect in the repeat runs; inconclusive means weak or mixed curves; inactive means no such curve, though single readings can be large; an effect the other way counts as inactive or inconclusive.

How the values were obtained:
[1] = qHTS assay to identify small molecule agonists of the estrogen receptor alpha (ER-alpha) signaling pathway in the presence of an antagonist - cell viability counter screen (AID 1259386);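 further: cells exposed to compounds for 22 h at 37 °C before the viability read; nearly all actives have a fitted effect of over 30% in size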; further: potency means the concentration at half of the fitted maximal effect
Procedure, shortened: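 The test measures whether compounds kill ER-alpha reporter cells (VM7Luc4E2) under antagonist co-treatment (ICI-182,780, 10.0nM). Fluorescence from CellTiter-Fluor is read after a 22hr exposure.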

[2] = target: Progesterone receptor (Homo sapiens) (UniProt P06401); assay: qHTS assay to identify small molecule agonists of the progesterone receptor (PR) signaling pathway (AID 1346784; calls by dose curve; further: nearly all actives have a fitted effect of over 30% in size)
Procedure, shortened: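 Agonist mode, quantitative HTS format in a HEK 293T line expressing a UAS-controlled beta-lactamase reporter; 16 hr compound exposure at 37C in 2% charcoal-stripped FBS, then LiveBLAzer B/G FRET fluorescence.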

[3] = qHTS assay to identify small molecule agonists of the progesterone receptor (PR) signaling pathway - cell viability counter screen (AID 1346799; calls by dose curve; further: nearly all actives have a fitted effect of over 45% in size)
Procedure, shortened: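 Counter screen for cytotoxicity: compound-treated PR-UAS-bla HEK293T cells (16 hr, 37C, 5% CO2) were assayed with CellTiter-Glo, luminescence measured after 30 min at room temperature.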

[4] = qHTS assay to identify small molecule agonists of the TGF-beta/Smad signaling pathway - cell viability counter screen (AID 1346829); further: top concentration of the series differs between compounds; nearly all actives have a fitted effect of over 45% in size
Procedure, shortened: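 HEK 293T SBE-bla line, 5 hr compound exposure at 37 C, multiplexed CellTiter-Glo viability read by luminescence.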

[5] = target: Progesterone receptor (Homo sapiens) (UniProt P06401); assay: qHTS assay to identify small molecule antagonists of the progesterone receptor (PR) signaling pathway (AID 1346795; active means well fitted inhibition curve with a large enough effect in the signal ratio in the repeat runs, not every such curve was filed as active; the % refers to the signal ratio; further: potency means the concentration at half of the fitted maximal effect)
Procedure, shortened: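 HEK293T PR-UAS-bla reporter cells in charcoal-stripped serum (2%) received compound after a 6 hr settling period, followed by R5020 agonist at 1 nM final; 16 hr incubation preceded the FRET substrate step and fluorescence measurement.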

[6] = qHTS assay to identify small molecule antagonists of the progesterone receptor (PR) signaling pathway - cell viability counter screen (AID 1346798); further: nearly all actives have a fitted effect of over 50% in size; further: potency means the concentration at half of the fitted maximal effect
Procedure, shortened: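 Same-well multiplex: after 16 hr at 37C with compound and R5020 stimulation, HEK293T cells carrying a UAS-bla reporter received LiveBLAzer substrate (2 hr RT), then CellTiter-Glo (30 min RT) for luminescent viability.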

[7] = qHTS assay to identify small molecule antagonists of the TGF-beta/Smad signaling pathway - cell viability counter screen (AID 1346824); further: nearly all actives have a fitted effect of over 50% in size; further: potency means the concentration at half of the fitted maximal effect
Procedure, shortened: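 SBE-bla HEK 293T cells were plated overnight at 37 C, then given compounds in DMSO plus TGF-beta1 (added as 0.25 ng/mL solution) for 5 hr. After the bla read, CellTiter-Glo was added to the same wells and luminescence read after 30 min at room temperature.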

[8] = qHTS assay to identify small molecule agonists of the TGF-beta/Smad signaling pathway (AID 1346859; active means well fitted activation curve with a large enough effect in the signal ratio in the repeat runs, not every such curve was filed as active; the % refers to the signal ratio; further: series mostly up to about 77 µM)
Procedure, shortened: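 Smad-responsive beta-lactamase reporter cells (HEK 293T) received compounds from DMSO stocks after overnight attachment, were incubated 5 hr, then treated 2 hr with FRET substrate before dual-emission fluorescence measurement (405 nm excitation).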

[9] = target: Thyrotropin-releasing hormone receptor (Homo sapiens) (UniProt P34981); assay: qHTS assay to identify small molecule antagonists of the thyrotropin-releasing hormone receptor (TRHR) signaling pathway (AID 1346877; active means well fitted inhibition curve with a large enough effect in the repeat runs, not every such curve was filed as active; further: series mostly up to about 51 µM)
Procedure, shortened: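 Overnight-plated (18 h, 37 °C) HEK293 cells expressing TRHR were dye-loaded 2 h, treated with compound, then stimulated with TRH at 1 nM final. Fluorescence intensity was captured every second for 3 min.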

[10] = target: Thyrotropin-releasing hormone receptor (Homo sapiens) (UniProt P34981); assay: qHTS assay to identify small molecule agonists of the thyrotropin-releasing hormone receptor (TRHR) signaling pathway (AID 1346891; calls by dose curve;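 further: HEK293 cells expressing TRHR with calcium dye readout; series mostly up to about 58 µM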)
Procedure, shortened: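 Agonist-mode calcium mobilisation screen: TRHR-transfected HEK293 cells cultured overnight (18 h), dye-loaded for 2 h at 37 °C, exposed to compounds, and monitored by fluorescence for 3 min.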

Measured: Potency

Progesterone receptor (Homo sapiens), sequence (P06401 whole entry, looked up): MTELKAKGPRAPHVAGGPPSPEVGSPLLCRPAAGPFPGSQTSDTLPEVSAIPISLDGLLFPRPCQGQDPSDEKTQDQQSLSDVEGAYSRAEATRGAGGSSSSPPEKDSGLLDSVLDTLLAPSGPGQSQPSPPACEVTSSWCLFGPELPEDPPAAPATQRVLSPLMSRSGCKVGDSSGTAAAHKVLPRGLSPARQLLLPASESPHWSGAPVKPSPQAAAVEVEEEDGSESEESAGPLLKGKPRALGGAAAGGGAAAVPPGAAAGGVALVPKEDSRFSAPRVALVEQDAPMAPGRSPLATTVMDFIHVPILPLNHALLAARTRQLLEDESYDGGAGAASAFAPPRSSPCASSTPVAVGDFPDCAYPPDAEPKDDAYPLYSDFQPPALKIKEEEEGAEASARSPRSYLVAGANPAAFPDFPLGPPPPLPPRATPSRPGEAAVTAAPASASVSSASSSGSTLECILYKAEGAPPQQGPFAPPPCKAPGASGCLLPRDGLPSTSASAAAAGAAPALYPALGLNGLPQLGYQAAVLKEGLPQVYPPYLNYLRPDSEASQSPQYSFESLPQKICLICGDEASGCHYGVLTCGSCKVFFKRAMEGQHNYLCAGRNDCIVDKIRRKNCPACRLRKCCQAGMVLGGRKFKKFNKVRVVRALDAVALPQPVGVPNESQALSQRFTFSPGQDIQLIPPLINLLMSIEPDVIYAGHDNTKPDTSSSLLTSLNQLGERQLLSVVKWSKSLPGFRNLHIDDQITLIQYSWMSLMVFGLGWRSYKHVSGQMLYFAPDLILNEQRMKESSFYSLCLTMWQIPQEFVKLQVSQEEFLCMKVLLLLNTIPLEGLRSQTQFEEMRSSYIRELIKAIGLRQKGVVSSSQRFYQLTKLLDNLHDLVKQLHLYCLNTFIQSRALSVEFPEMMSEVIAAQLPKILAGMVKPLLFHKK
Thyrotropin-releasing hormone receptor (Homo sapiens), sequence (P34981 whole entry, looked up): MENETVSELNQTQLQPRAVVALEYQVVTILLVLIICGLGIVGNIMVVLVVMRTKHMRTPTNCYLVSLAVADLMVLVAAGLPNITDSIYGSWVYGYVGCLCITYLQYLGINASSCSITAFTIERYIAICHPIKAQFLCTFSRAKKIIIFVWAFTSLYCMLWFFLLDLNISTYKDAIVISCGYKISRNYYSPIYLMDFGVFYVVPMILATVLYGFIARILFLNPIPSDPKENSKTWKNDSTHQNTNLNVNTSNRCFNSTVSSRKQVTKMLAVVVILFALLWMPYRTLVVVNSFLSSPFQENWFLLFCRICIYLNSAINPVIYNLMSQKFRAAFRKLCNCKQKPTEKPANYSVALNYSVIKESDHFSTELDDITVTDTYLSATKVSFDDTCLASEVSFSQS

CC(C)Nc1ccc(NC(C)C)c2c1C(=O)c1ccccc1C2=O
active: [1] 11.3 µM
inactive: [2] | [3] | [4]

Nc1cccc(S(=O)(=O)c2cccc(N)c2)c1
not listed: [2]
inactive: all other assays above

CC(=O)[O][Al]
inactive: [1] | [2] | [7] | [4]

S=C([S-])NCCNC(=S)[S-].[Mn+2]
inactive: [1] | [2] | [4] | [8]

O=CC1CC=CCC1 (stereo unspecified)
not listed: [2] | [6]
inactive: all other assays above

CC(=O)NO
not listed: [2] | [5] | [6]
inactive: all other assays above

CC(C)Cc1ccc(C(C)C(=O)OCc2ccccn2)cc1 (stereo unspecified)
not listed: [2] | [5]
inactive: all other assays above

C/C=C/C=C/CO
inactive: [1] | [5] | [4] | [8]

Nc1ncn([C@H]2C[C@H](O)[C@@H](CO)O2)c(=O)n1
not listed: [2] | [5]
inactive: all other assays above

CCCCCCCCCCCCN1CCCCCC1=O
inactive: [1] | [6] | [7] | [9] | [10]

CC/C=C\CCOC(=O)CC
not listed: [2] | [3] | [5]
inactive: all other assays above

CC1OC(=O)C(C)OC1=O (stereo unspecified)
not listed: [2] | [5]
inactive: all other assays above

OC(CN1CCC(Cc2ccc(F)cc2)CC1)c1ccc(Cl)cc1 (stereo unspecified)
inactive: [1] | [3] | [7] | [4] | [9] | [10]

COc1ccc(C(=O)N2CCN(CC(=O)N3CCOCC3)CC2)cc1
inactive: [1] | [5] | [3] | [4] | [9] | [10]

CCCCCCCCCCCC(=O)OC[C@@H](O)[C@H]1OC[C@H](OCCO)[C@H]1OCCO
not listed: [2] | [3] | [6]
inactive: all other assays above

NC(=O)C(c1ccccc1)(c1ccccc1)[C@@H]1CCN(CCc2ccc3c(c2)CCO3)C1
inactive: [1] | [6] | [3] | [4] | [9] | [10]

CCO[C@H](Cc1ccc(OCCc2ccc(OS(C)(=O)=O)cc2)cc1)C(=O)O
inactive: [1] | [5] | [3] | [7] | [4] | [8]

C=CCOc1ccccc1OCC(O)CNC(C)C (stereo unspecified)
not listed: [2] | [3] | [5]
inactive: all other assays above

CCCCCCCCCCCc1ccccc1
not listed: [2] | [6]
inactive: all other assays above

C=C(C)C(=O)OCC
not listed: [2] | [5]
inactive: all other assays above

CCCCCCCCCc1ccc(OCCOCCO)cc1
inactive: [8] | [9] | [10]
active: [1] 22.8 µM | [5] 12.8 µM | [7] 18.3 µM

CCCCCCCCCCCCCCCCOS(=O)(=O)O
inactive: [1] | [5] | [7] | [4] | [8]

CCCCC(CC)COC(=O)COc1ccc(Cl)cc1Cl (stereo unspecified)
not listed: [2] | [5]
inactive: all other assays above

CCC(C)O (stereo unspecified)
not listed: [2] | [3] | [7]
inactive: all other assays above

Nc1ccccc1S(=O)(=O)c1ccccc1
not listed: [2] | [3] | [5]
inactive: all other assays above

CC(C)OC(=O)C(C)N(C(=O)c1ccccc1)c1ccc(F)c(Cl)c1 (stereo unspecified)
active: [5] 24.3 µM
not listed: [2] | [3] | [6]
inactive: all other assays above

OCCNCc1ccccc1
inactive: [1] | [5] | [4] | [8] | [9] | [10]

Cc1cccc(C)c1OCC(=O)N[C@@H](Cc1ccccc1)[C@@H](O)C[C@H](Cc1ccccc1)NC(=O)[C@H](C(C)C)N1CCCNC1=O
inactive: [7]
active: [1] 29.8 µM | [6] 29.8 µM

CCOC(=O)COC(=O)c1cc(Oc2ccc(C(F)(F)F)cc2Cl)ccc1[N+](=O)[O-]
inactive: [1] | [6] | [3] | [7] | [4]

O=C(OCCc1ccccc1)c1ccccc1
not listed: [2] | [3] | [5]
inactive: all other assays above
